Bioassay records as filed in PubChem.
Rows were chosen to be rich in hits. Some 13% of all compounds tested hit in one or more screens of this group.
Shiga toxin inh – inhibitors of Shiga toxin in Vero cells. Vero cells, Shiga toxin protein synthesis inhibition reporter. 290,000 tested, 9.2% active. AID 2315. inhibition, % at 38.7 µM; in the data active means inhibition mostly above about 28%, no sharp cut-off; inactive means mostly below about 43%
Lassa entry inh – Lassa virus entry inhibition | AID 540256 | Lassa virus pseudotype entry inhibition, cell reporter | Potency, µM (doses to about 37.9 µM), usual class: inhibitors | 300,000 tested, 1.2% active; calls by dose curve; tested in HEK293 cells; further: nearly all actives have a fitted effect of over 50% in size
FMDV antiviral – foot and mouth disease virus antiviral activity | 410,000 tested, 1.2% active | Potency, µM (series often up to 57.9 µM), usual class: inhibitors | FMDV antiviral cell-based qHTS | AID 1159524; calls by dose curve; tested in HEK293T cells; further: read-out not given here; nearly all actives have a fitted effect of over 45% in size
MARV entry inh – Marburg virus entry inhibition; Marburg virus pseudotyped entry inhibition, cell reporter; Potency, µM (highest dose often 37.8 µM), hits mostly inhibitors; 300,000 tested, 1.8% active; calls by dose curve; tested in HEK293 cells
Cycloheximide cs – affects cycloheximide protein synthesis inhibition readout, counter-screen; cell reporter, cycloheximide protein synthesis inhibition counterscreen; max response, %; 300,000 tested, 12% active; in the data active means max response mostly above about 13%, no sharp cut-off; inactive means mostly below about 14%; further: read at 38.3 µM for the half of the compounds with a filed dose
HCV inh – HCV inhibition | Huh7.5.1 HCVcc-Cre infection, luciferase reporter, 44 h | Potency, µM (doses to about 41.8 µM), hits mostly inhibitors | 340,000 tested, 3.4% active; active means well fitted inhibition curve with a large enough effect; inconclusive means small, poorly fitted or top-dose-only effect, or another doubt; inactive means no such curve, though single readings can be large or run the other way
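Cells (1,000/well) were plated 4 h before compound, then infected with HCVcc-Cre virus (~0.5 moi). After 44 h further culture, infection was read as luciferase luminescence following a 15 min substrate incubation at room temperature.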
Each line names hits and unclear results; the compound was inactive in the other large screens.

CN(C)C(=O)N1CCC(C(=O)N2CCCC(C(=O)c3ccc(C(C)(C)C)cc3)C2)CC1 (centres undefined)	none (no result: Lassa entry inh, MARV entry inh)
CN1CCN(NC(=O)Nc2cc(Cl)cc(Cl)c2)CC1	FMDV antiviral inconclusive (no result: Lassa entry inh, MARV entry inh)
CCc1ccc(CN(Cc2cccnc2)C(=O)/C=C/c2ccc(OC)cc2)cc1	Shiga toxin inh 34.0, MARV entry inh inconclusive, Cycloheximide cs 25.0, HCV inh inconclusive
Nc1cc(C2CCCC2)nn1-c1ccccc1	Shiga toxin inh 104, Cycloheximide cs 46
Cc1nn(-c2ccccc2)c2c1N(CCCC(=O)NCc1ccc(OC(C)C)cc1)C(=O)CS2	Lassa entry inh inconclusive (no result: Shiga toxin inh, MARV entry inh, Cycloheximide cs, HCV inh)
CN(CC(=O)Nc1ccc(Cl)c(C(F)(F)F)c1)C(=O)C1CCCO1 (centres undefined)	FMDV antiviral inconclusive (no result: Shiga toxin inh, Lassa entry inh, MARV entry inh, Cycloheximide cs)
O=C(N/N=C/c1c[nH]c2ccccc12)c1cc(-c2ccc3ccccc3c2)n[nH]1	Shiga toxin inh 64, Lassa entry inh inconclusive, MARV entry inh inconclusive, Cycloheximide cs 49, HCV inh 10µM
COC(=O)N1[C@H](Cc2ccccc2)C=C[C@]1(C)C(=O)NCc1ccccn1	Lassa entry inh inconclusive
COc1ccc(/C=C2/N=C(SC)NC2=O)cc1OC	Lassa entry inh inconclusive, Cycloheximide cs 16
CCOc1cccc(NC(=O)CSc2ncc(-c3ccccc3)[nH]2)c1	none (no result: Shiga toxin inh, Cycloheximide cs, HCV inh)
CCN(C(=O)COC(=O)/C(=C/c1ccccc1)n1nnnc1C)C1CCCCC1	FMDV antiviral 22.4µM, MARV entry inh 12.6µM, HCV inh inconclusive (no result: Shiga toxin inh, Cycloheximide cs)
COc1cccc(-c2nc(CS(=O)(=O)CC(=O)Nc3ccccc3C)c(C)o2)c1	MARV entry inh inconclusive, HCV inh inconclusive
O=C(Cc1ccc(Cl)cc1)Nc1ccc(-c2nnc(-c3ccco3)o2)cc1	Lassa entry inh inconclusive, FMDV antiviral inconclusive, HCV inh inconclusive
COc1ccc(-n2nc(C(=O)Nc3cc(C)c(Cl)cc3OC)c3c4ccccc4n(C)c3c2=O)cc1	none (no result: Shiga toxin inh, Cycloheximide cs, HCV inh)
CCCOc1ccc(C(O)CCNC(CC(=O)O)c2ccccc2)cc1 (centres undefined)	none
Cc1ccc(NC(=O)Cn2cnc3c(oc4ccccc43)c2=O)cc1	Lassa entry inh inconclusive (no result: Shiga toxin inh, MARV entry inh, Cycloheximide cs, HCV inh)
CC(=O)Oc1cccc(N2C(=O)C3C4C=CC(C4=C(C)C)C3C2=O)c1 (centres undefined)	none
C=C1C2CC[C@@]3(C)C(c4ccoc4)OC(=O)C[C@@]13OC1CC(=O)C(C)(C)C(C(OC(C)=O)C(=O)OC)[C@@]12C (some centres undefined)	none (no result: Shiga toxin inh, Lassa entry inh, MARV entry inh, Cycloheximide cs, HCV inh)
NC(=O)N=Nc1c(O)[nH]c2ccc([N+](=O)[O-])cc12	none (no result: Lassa entry inh, MARV entry inh)
COC(=O)CCC(=O)Nc1ccc(S(=O)(=O)Nc2nc(C)cc(C)n2)cc1	none (no result: Shiga toxin inh)
O=C(NC1=NCCS1)c1ccccc1	Lassa entry inh inconclusive
CCOC(=O)C(Cc1ccc(O)cc1)Nc1nc2ccccc2o1 (centres undefined)	Lassa entry inh inconclusive (no result: Shiga toxin inh, Cycloheximide cs)
Cc1ccc(Cn2cnc3c(cnn3C(C)(C)C)c2=O)cc1	FMDV antiviral 25µM, HCV inh 11µM (no result: Lassa entry inh, MARV entry inh)
COC(=O)Cn1cnc2c(oc3ccccc32)c1=O	Shiga toxin inh 41, Cycloheximide cs 36 (no result: Lassa entry inh, MARV entry inh)
OC(COCc1ccccc1)CN1CCCCC1 (centres undefined)	none (no result: Lassa entry inh, MARV entry inh)
Cc1cc(OCC(=O)OCC(=O)N2CCCCC2)ccc1Cl	none (no result: Shiga toxin inh, Lassa entry inh, MARV entry inh, Cycloheximide cs, HCV inh)
c1ccc2c(Nc3nc(N4CCOCC4)c4ccccc4n3)cccc2c1	Lassa entry inh inconclusive, FMDV antiviral 28µM, MARV entry inh inconclusive, HCV inh inconclusive
CCS(=O)(=O)CCSc1nc2c(cc1C#N)CCCC2	Cycloheximide cs 12.0, HCV inh inconclusive (no result: FMDV antiviral)
C[C@H]1CN([C@@H](C)CO)C(=O)CCCn2cc(nn2)CO[C@@H]1CN(C)C(=O)Nc1cccc(C(F)(F)F)c1	none (no result: Shiga toxin inh, Lassa entry inh, MARV entry inh, Cycloheximide cs, HCV inh)
CCOc1ccccc1NC(=O)c1ccc(S(=O)(=O)N2CCOCC2)cc1	HCV inh inconclusive
COc1cc(/C=C/c2nc3ccccc3s2)cc(OC)c1O	Shiga toxin inh 77.7, Lassa entry inh inconclusive, Cycloheximide cs 40.6, HCV inh inconclusive
O=C(/C=C/c1cccs1)Nc1nncs1	Shiga toxin inh 53.6, Cycloheximide cs 33.5 (no result: Lassa entry inh, MARV entry inh)
CCC(c1nnnn1C1CCCC1)N1CCN(c2ccccc2F)CC1 (centres undefined)	none
NC(N)=N/N=C/c1cn(-c2ccccc2)nc1-c1cccs1	Lassa entry inh inconclusive, FMDV antiviral inconclusive, MARV entry inh 23µM, HCV inh inconclusive
CSc1n[nH]c(-c2ccc(C(F)(F)F)cc2)n1	Shiga toxin inh 107, MARV entry inh inconclusive, Cycloheximide cs 41
Cc1ccccc1Sc1ccc([N+](=O)[O-])cn1	none (no result: Shiga toxin inh, Lassa entry inh, MARV entry inh, Cycloheximide cs)
Cc1cc2ncc(-c3ccc(Cl)cc3)cn2n1	Shiga toxin inh 93, Lassa entry inh inconclusive, Cycloheximide cs 37
CCCCN(CCCNC(=O)c1c(C)cc(=O)oc1C)c1ccccc1	HCV inh 4µM
COc1cccc(COC(=O)C2CCN(S(=O)(=O)c3ccc(C)cc3)CC2)c1OC	none (no result: Shiga toxin inh, Cycloheximide cs)
CC(=O)Nc1ccc(SCC(=O)Nc2ccc3c(c2)OCCO3)cc1	none (no result: Shiga toxin inh, Cycloheximide cs)
COC(=O)/C(=C\c1cc(OC)c(OC)c(OC)c1)c1nc2ccccc2[nH]1	Lassa entry inh inconclusive, FMDV antiviral 15.8µM, Cycloheximide cs 21.6, HCV inh inconclusive
CCCCN(CCCC)S(=O)(=O)c1ccc(C(=O)Nc2sc3c(c2C(N)=O)CCN(CC)C3)cc1	none (no result: Shiga toxin inh, MARV entry inh, Cycloheximide cs, HCV inh)
Cc1cccc(C)c1NC(=O)c1cccc(COc2cc(Cl)ccc2Cl)c1	Shiga toxin inh 62, Cycloheximide cs 29
COc1cccc(CN(C)C(=O)CCNC(=O)c2ccco2)c1	none (no result: Shiga toxin inh, Lassa entry inh, MARV entry inh, Cycloheximide cs)
CS(=O)(=O)N(CC(=O)N1CCCC1)c1ccc(Cl)cc1Cl	HCV inh 2.8µM
Cc1ccc(CNC2=NCCCCC2)n1C	none
Cc1ccc(C(=O)O)cc1N1C(=O)c2cccc3cc(Br)cc(c23)C1=O	none
O=C(Nc1nc2ccccc2s1)c1cccc(N2C(=O)CCC2=O)c1	none
Cc1ccc(OCC(=O)NCCC2=CCCCC2)cc1	MARV entry inh inconclusive
CC(=O)OCc1cnc(C)c2oc(=O)c(C(=O)Nc3cccc(F)c3)cc12	Lassa entry inh 0.79µM (no result: Shiga toxin inh, MARV entry inh, Cycloheximide cs, HCV inh)
COC(=O)c1ccc(NC(=O)c2ccccc2)o1	Shiga toxin inh 81, MARV entry inh inconclusive, Cycloheximide cs 38
CCCn1c2c(c(O)c(C(=O)Nc3ccccn3)c1=O)CCCC2	none (no result: Lassa entry inh, FMDV antiviral, HCV inh)
Cc1ccc(-n2cc(-c3ccccc3)c3c(N4CCOCC4)ncnc32)cc1	FMDV antiviral inconclusive, MARV entry inh inconclusive, HCV inh inconclusive
Cc1cccc(NC(=O)C(=O)NCCCc2ccccc2)c1	Shiga toxin inh 50.6, MARV entry inh inconclusive, Cycloheximide cs 49.6 (no result: FMDV antiviral)
NC(=O)N/N=C/c1sc(=O)n(-c2ccccc2)c1Cl	Cycloheximide cs 16
